In the library only some 10% were active in any assay of this set; here they are far more common.
JMJD2A Tudor: blocks the human JMJD2A Tudor domain; AlphaScreen JMJD2A-Tudor / H3K4me3 peptide binding; Potency, µM (doses to about 114 µM), inactives show top-dose activity change, negative = inhibition, hits mostly inhibitors; hit rate 4.4% among 390,000; also: potency is read from the fitted curve at half-maximal effect; % is scaled to controls: 0 for no effect and ±100 for the full control effect; nearly all actives have a fitted effect of over 50% in size
Target sequence (O75164 whole entry, looked up, the tested form may be a part): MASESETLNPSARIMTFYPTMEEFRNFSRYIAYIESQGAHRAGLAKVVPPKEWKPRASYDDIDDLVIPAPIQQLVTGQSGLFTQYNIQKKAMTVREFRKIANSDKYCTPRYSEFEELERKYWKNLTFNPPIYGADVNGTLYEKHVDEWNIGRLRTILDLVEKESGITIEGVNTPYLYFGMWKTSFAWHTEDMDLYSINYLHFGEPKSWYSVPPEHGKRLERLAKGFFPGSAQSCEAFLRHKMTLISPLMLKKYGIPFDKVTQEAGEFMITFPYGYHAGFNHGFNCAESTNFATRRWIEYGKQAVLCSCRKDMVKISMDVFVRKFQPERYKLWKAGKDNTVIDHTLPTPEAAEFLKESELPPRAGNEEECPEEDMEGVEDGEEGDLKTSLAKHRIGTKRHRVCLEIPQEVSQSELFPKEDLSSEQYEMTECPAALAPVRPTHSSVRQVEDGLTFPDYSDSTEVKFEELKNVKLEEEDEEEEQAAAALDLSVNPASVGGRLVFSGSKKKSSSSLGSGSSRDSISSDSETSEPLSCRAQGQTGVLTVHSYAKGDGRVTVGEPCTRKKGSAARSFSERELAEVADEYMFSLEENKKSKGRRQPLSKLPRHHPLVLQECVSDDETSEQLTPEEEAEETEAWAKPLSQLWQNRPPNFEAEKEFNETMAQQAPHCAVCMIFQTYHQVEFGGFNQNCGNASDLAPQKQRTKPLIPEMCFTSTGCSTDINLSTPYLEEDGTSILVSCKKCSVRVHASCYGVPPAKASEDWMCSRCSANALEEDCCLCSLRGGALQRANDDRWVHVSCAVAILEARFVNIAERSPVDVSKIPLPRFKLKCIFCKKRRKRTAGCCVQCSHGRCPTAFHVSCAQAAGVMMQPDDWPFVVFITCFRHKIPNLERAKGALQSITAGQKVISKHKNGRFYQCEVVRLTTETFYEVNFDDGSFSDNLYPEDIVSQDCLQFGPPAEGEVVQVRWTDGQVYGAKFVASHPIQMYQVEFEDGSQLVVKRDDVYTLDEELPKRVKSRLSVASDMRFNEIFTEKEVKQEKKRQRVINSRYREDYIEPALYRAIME
CtBP-E1A blk: blocks the CtBP interaction with E1A. AlphaScreen GST-E1A/His-CtBP binding, 1536-well; stronger effect = lower value. activity change, % (no concentration beside the values). hit rate 0.49% among 340,000; in the data active = activity change below about -65%; inconclusive = mostly about -30% to -63%; also: % is scaled to controls: 0 for no effect and ±100 for the full control effect
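AlphaScreen with 125 nM GST-E1A and 125 nM His-CtBP (5X stocks) in Tris pH 8.0, 300 mM NaCl, BSA, Tween 20, TCEP. Compounds preincubated 2 h at 37 deg C, then glutathione donor/nickel acceptor beads added for 1 h at 37 deg C in dark.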
HP1b binding inh: inhibitors of HP1-beta chromodomain binding to methylated histone tails. P83916. AlphaScreen HP1-beta / biotin-H3K9me3 peptide binding. Potency, µM (doses to about 114 µM), inactives show at the top dose activity change, negative = inhibition, hits mostly inhibitors. hit rate 0.56% among 390,000. AID 540317; also: potency is read from the fitted curve at half-maximal effect; nearly all actives have a fitted effect of over 70% in size
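HP1-beta protein (50 nM final) preincubated 30 min at room temperature with biotinylated H3(1-18)K9me3 peptide (50 nM) in PBS pH 7.4, 0.01% Tween-20, then compound added for 30 min. AlphaScreen streptavidin donor/nickel chelate acceptor beads (10 ug/mL final), 30 min dark, luminescence read.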
BAZ2B inh: blocks human BAZ2B; Q9UIF8; AlphaScreen BAZ2B-H3K14Ac peptide displacement; Potency, µM (top dose mostly 114 µM), for the others: top-dose activity change, negative = inhibition, actives largely listed as inhibitors; hit rate 4.4% among 360,000; AID 504333; also: potency is read from the fitted curve at half-maximal effect; % is scaled to controls: 0 for no effect and ±100 for the full control effect; nearly all actives have a fitted effect of over 60% in size
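Complex of BAZ2B and biotin-H3K14Ac (50 nM apiece) forms over 30 min at RT, then faces library compounds up to 110 uM for another 30 min; AlphaScreen beads added, 20 min dark incubation, luminescence read.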
G9a block: blocks human histone lysine methyltransferase G9a | Q96KQ7 | hit rate 8.8% among 350,000 | G9a H3K9 monomethylation, AlphaScreen, 2 h | Potency, µM (doses to about 102 µM), without a hit: top-dose activity, negative = inhibition, hits mostly inhibitors | AID 504332; also: potency is read from the fitted curve at half-maximal effect; % is scaled to controls: 0 for no effect and ±100 for the full control effect; nearly all actives have a fitted effect of over 75% in size
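Readings reflect AlphaScreen signal from monomethyl-H3K9 antibody detection. HMT at 20 nM; substrate b-H3K9 500 nM; cofactor SAM 20 uM; 2 h RT reaction; compounds tested as titrations in qHTS with 15 min preincubation.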
Six1-Eya2 blk: Six1/Eya2 interaction inhibition; AlphaScreen GST-Six1/His-Eya2 binding, biochemical; stronger effect = lower value; hit rate 0.56% among 360,000; activity change, % (test concentration not listed); in the data active = activity change below about -65%; inconclusive = mostly about -30% to -63%; also: % is scaled to controls: 0 for no effect and ±100 for the full control effect
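AlphaScreen luminescence read after one hour at 37 °C in darkness. Pin-transferred compounds met GST-Six1 and His-Eya2 protein (5X stock 250 nM/500 nM) plus glutathione donor and Ni-chelate acceptor beads (5X, 50 ug/mL).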
The depositor's hits bear a star; ? = inconclusive; nt = no result given; ! = not active in a repeat; [ ] = remark or other dose. Unless noted, calls follow the shape of the dose curve; as a rule, active = well fitted inhibition curve with a large enough effect; inconclusive = small, poorly fitted or top-dose-only effect; inactive = no such curve, though single readings can be large or run the other way.

SMILES | JMJD2A Tudor | CtBP-E1A blk | HP1b binding inh | BAZ2B inh | G9a block | Six1-Eya2 blk
COCCSc1nnc(NC(=O)c2ccc([N+](=O)[O-])cc2)s1 | -20% | nt | 34% | -21% | -30% | 0
C/C(N)=C(/C#N)C(=O)CSc1nnc(Nc2cccc(C)c2)s1 | 79µM*! | -7 | -5% | ? | ? | ?
CN1C(=O)c2ccccc2C(O)c2ccccc21 (stereo not drawn) | -5% | 7 | 13% | nt | nt | -3
CCCCC(c1nnnn1CCOC)N1CCN(C(=O)c2ccco2)CC1 (stereo not drawn) | 12%[11.4 µM] | 0 | 30% | 50µM* | ? | 21
O=C1CCCC(O)=C1N=Nc1c(Cl)cc(Cl)cc1Cl | ? | 6 | 10% | 50µM* | 8.9µM* | -1
COc1ccc(N=C2C(=S)N(c3ccc(OC)cc3)C(=NS(=O)(=O)c3ccccc3)N2c2ccccc2)cc1 | ? | 17 | 10µM* | nt | nt | -20
COCCNC(=O)CCCN1C(=O)CCn2nc(-c3cccn3C)cc21 | -20% | nt | 13%[57 µM] | -26% | -32%[59 µM] | nt
c1ccc(CSc2nnc(-c3cccs3)n2Cc2ccco2)cc1 | -23% | -6 | 20% | -29% | ? | -3
C=CCSc1nc2c(c(=O)[nH]c(=O)n2C)n1Cc1ccc(C)cc1 | -19% | 8 | -6% | 1% | 14µM* | 6
COc1ccccc1C(=O)O/N=C1/CCCc2c1ccc(OC)c2[N+](=O)[O-] | -27% | -1 | 10% | 0% | 50µM* | 1
COc1ccc([C@@H]2C[C@H]3[C@@H](CN2S(=O)(=O)c2ccccc2)C(=O)C[C@@H](c2cccc4ccccc24)N3S(=O)(=O)c2ccc(C)cc2)cc1 | nt | 3 | nt | nt | nt | -1
COc1cccc(-c2cncnc2NCc2ccccc2OC)c1 | nt | nt | nt | nt | -46%[0.501 µM] | nt
O=C1OC2(CCCC2)OC(=O)C1=Cc1c[nH]c2ccccc12 | 89µM* | 10 | 41% | -2% | nt | -1
O=c1c2ccccc2nc2c3ccccc3c(NCCN3CCOCC3)nn12 | nt | nt | nt | 4% | 9% | nt
Cc1ccc(Cl)cc1N1CCN(Cc2nnnn2Cc2ccco2)CC1 | -15% | 5 | 17% | 0% | ? | -8
CCCCNc1cc(F)nc(N)n1 | 9% | 4 | 55% | -12% | -7% | 3
COc1ccccc1C1CCN(c2ccc(CO)cc2[N+](=O)[O-])CC1 | 56µM* | -22 | ? | ? | 35µM* | -11
CCCCn1cc(S(=O)(=O)c2ccc(F)cc2)c(=O)c2ccccc21 | -3% | nt | 40% | 0% | 9%[59 µM] | nt
COc1cc(C(=O)N2CCN(Cc3ccccc3C(F)(F)F)CC2)cc(OC)c1OC | 20µM* | -5 | ? | 32µM* | ? | -2
Cn1c(N)c(C(=O)CN2CCc3ccccc3C2)c(=O)n(C)c1=O | 3% | 3 | 31% | -12% | 8.9µM* | -2
O=C(CSc1cn(CC(=O)N2CCCCC2)c2ccccc12)NCC1CCCO1 (stereo not drawn) | 50µM* | -2 | -22% | -16% | -37% | 0
CCN(C(=O)C1CCCCC1)c1nnc(-c2cccnc2)s1 | ? | -5 | 52% | ? | 50µM* | -2
Cc1cc(-n2c(SCc3ccccc3F)nc3[nH]ncc3c2=O)ccc1Cl | ? | nt | 19% | -18% | -31%[59 µM] | nt
CCCn1c(C)cc(/C=C(\C#N)C(=O)O)c1C | -24% | -8 | 11% | 2% | -27% | 3
C#CCSc1nc2sc3c(c2c(=O)n1-c1cccc(OC)c1)CCN(C(C)=O)C3 | 89µM* | nt | -3% | ? | ? | nt
Cc1cccc(N2CCN(C(=O)c3sc4nc5n(c(=O)c4c3C)CCC5)CC2C)c1 (stereo not drawn) | -10% | nt | 30% | -19% | ? | nt
COC(=O)c1ccc(NC(=O)CN2C(=O)CC(C)S(=O)(=O)c3ccccc32)cc1 (stereo not drawn) | -11% | 2 | 30% | -5% | -8% | 1
CNC(=S)NNC(=O)COc1ccccc1C | 20µM* | 37 | 38% | -35% | 32µM* | 17
